Assay [1] can be described thus: qHTS assay to identify small molecule agonists of the androgen receptor (AR) signaling pathway in the presence of an antagonist - cell viability counter screen (AID 1259379). Note: nearly all actives have a fitted effect of over 25% in size. Note: potency is the fitted concentration of half-maximal effect. An outline of the steps: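 Seed MDA-kb2 at 3,000 cells/well; incubate 5 hr, 37C, 0% CO2. Add nilutamide to 3.0uM final, then pin compounds at 15 concentrations. Incubate 16 hr. Add CellTiter-Fluor at 15 hr, read fluorescence after 1 hr.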

A short description of assay [2]: qHTS assay to identify small molecule agonists of the estrogen receptor beta (ER-beta) signaling pathway - cell viability counter screen (AID 1259380). Note: nearly all actives have a fitted effect of over 30% in size. The procedure, abridged:
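CellTiter-Glo read, 30 min RT, same wells as bla assay; cells ER-beta-UAS-bla HEK293T; 16 hr compound, 37C; medium 2% charcoal-stripped FBS.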
(In general: In qHTS, concentration-response curves come from the screen itself.)

A short description of assay [3]: qHTS assay to identify small molecule antagonists of the estrogen receptor beta (ER-beta) signaling pathway - cell viability counter screen (AID 1259382).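 Note: HEK293T cells carrying ER-beta-UAS-bla reporter stimulated with estradiol; series mostly up to about 92 µM; nearly all actives have a fitted effect of over 55% in size.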 An outline of the steps:
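In this multiplexed counter screen, cells were seeded at 2,000 per well in medium with 2% charcoal-stripped FBS and incubated 6 hr before compound and 1nM final E2 were added. Sixteen hours later, ATP-based luminescence reported viability.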

Assay [4] can be described thus: qHTS assay to identify small molecule agonists or antagonists of the thyroid stimulating hormone receptor (TSHR) signaling pathway - wild type cell line counter screen (AID 1259384; calls by dose curve). An outline of the steps:
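Wild-type Hek293 cells, 800/well, 18 h at 37C, then compound with Ro20-1724 for 30 min RT. cAMP by HTRF (cAMP-d2/anti-cAMP cryptate), 1 h RT, fluorescence read. 15 concentrations, triplicates.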

In assay [5] the target is Thyrotropin receptor (Homo sapiens) (UniProt P16473). In words: qHTS assay to identify small molecule antagonists of the thyroid stimulating hormone receptor (TSHR) signaling pathway (AID 1259385; calls by dose curve; note: nearly all actives have a fitted effect of over 20% in size). An outline of the steps: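 TSHR-HEK293 cells (800/well) plated 18 h, then compounds with Ro20-1724 and TSH at 1.5 ng/mL final, 30 min at room temperature. cAMP quantified by HTRF (cAMP-d2/anti-cAMP-cryptate, 1 h); 15 concentrations in triplicate.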
Sequence of Thyrotropin receptor (Homo sapiens) (P16473 whole entry, looked up): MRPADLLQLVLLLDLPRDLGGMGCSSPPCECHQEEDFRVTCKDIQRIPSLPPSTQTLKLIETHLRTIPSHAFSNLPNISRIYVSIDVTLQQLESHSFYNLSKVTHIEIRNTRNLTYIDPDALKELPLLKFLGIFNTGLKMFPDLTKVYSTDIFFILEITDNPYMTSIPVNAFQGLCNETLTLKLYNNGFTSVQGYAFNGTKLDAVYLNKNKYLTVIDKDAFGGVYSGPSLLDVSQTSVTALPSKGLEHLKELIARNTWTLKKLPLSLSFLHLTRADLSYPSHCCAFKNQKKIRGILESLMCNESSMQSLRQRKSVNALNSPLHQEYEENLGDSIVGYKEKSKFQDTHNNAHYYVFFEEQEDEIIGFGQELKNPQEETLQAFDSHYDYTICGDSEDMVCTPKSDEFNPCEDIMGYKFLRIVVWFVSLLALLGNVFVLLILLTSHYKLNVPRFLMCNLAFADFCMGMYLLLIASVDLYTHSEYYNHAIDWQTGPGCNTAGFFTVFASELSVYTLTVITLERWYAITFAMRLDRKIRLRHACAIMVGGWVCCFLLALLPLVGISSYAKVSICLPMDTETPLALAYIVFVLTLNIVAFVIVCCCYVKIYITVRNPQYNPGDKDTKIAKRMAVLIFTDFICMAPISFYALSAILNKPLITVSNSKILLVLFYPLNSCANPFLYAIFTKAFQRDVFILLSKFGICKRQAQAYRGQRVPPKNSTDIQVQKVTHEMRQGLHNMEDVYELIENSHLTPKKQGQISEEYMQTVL

Assay [6] can be described thus: qHTS assay to identify small molecule agonists of the estrogen receptor alpha (ER-alpha) signaling pathway in the presence of an antagonist - cell viability counter screen (AID 1259386).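 Note: series mostly up to about 92 µM; cells exposed to compounds for 22 h at 37 °C before the viability read; nearly all actives have a fitted effect of over 30% in size.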 The procedure, abridged:
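Viability counter screen using VM7Luc4E2 (full-length ER-alpha, four ERE-luciferase). The cells were treated with compounds alongside ICI-182,780 10.0nM for 22hr, and live-cell protease fluorescence was quantified with CellTiter-Fluor.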

Assay [7] addresses Progesterone receptor (Homo sapiens) (UniProt P06401). Put plainly: qHTS assay to identify small molecule agonists of the progesterone receptor (PR) signaling pathway (AID 1346784; calls by dose curve; note: nearly all actives have a fitted effect of over 30% in size). An outline of the steps: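 Agonist qHTS: compounds pinned onto 3,000 PR-UAS-bla HEK 293T cells per well in charcoal-stripped serum medium, 16hr at 37C, then beta-lactamase activity measured by LiveBLAzer FRET fluorescence after 2 hours at room temperature.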

Assay [8] shares this target. Put plainly: qHTS assay to identify small molecule antagonists of the progesterone receptor (PR) signaling pathway (AID 1346795; active = well fitted inhibition curve with a large enough effect in the signal ratio in the repeat runs, not every such curve was filed as active; the % refers to the signal ratio; note: potency is the fitted concentration of half-maximal effect). An outline of the steps: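 Antagonist mode with agonist R5020 at 1 nM final and 16 hr incubation at 37C. Reporter was beta-lactamase driven by UAS in HEK293T (PR-UAS-bla), 2% charcoal-stripped serum; signal from LiveBLAzer FRET substrate, 2 hr at room temperature.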

A short description of assay [9]: qHTS assay to identify small molecule antagonists of the progesterone receptor (PR) signaling pathway - cell viability counter screen (AID 1346798). Note: series mostly up to about 92 µM; nearly all actives have a fitted effect of over 50% in size. An outline of the steps:
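Cytotoxicity read as CellTiter-Glo luminescence (30 min, room temperature) in the same wells as the beta-lactamase readout. HEK293T PR-UAS-bla cells in charcoal-stripped 2% FBS received compound and R5020, then 16 h at 37C, 5% CO2.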

Assay [10] in a line: qHTS assay to identify small molecule antagonists of the TGF-beta/Smad signaling pathway - cell viability counter screen (AID 1346824). Note: nearly all actives have a fitted effect of over 50% in size. An outline of the steps: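 SBE-bla HEK 293T cells, incubated overnight, then compound plus 0.25 ng/mL TGF-beta1 (stock added) for 5 hr at 37 C. Viability was read in the same wells by CellTiter-Glo luminescence after 30 min at room temperature.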

A short description of assay [11]: qHTS assay to identify small molecule agonists of the TGF-beta/Smad signaling pathway - cell viability counter screen (AID 1346829). Note: top concentration of the series differs between compounds; nearly all actives have a fitted effect of over 45% in size. An outline of the steps: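 SBE-bla HEK 293T cells plated overnight, compound exposure 5 hr at 37 C. Viability read in the same wells by CellTiter-Glo luminescence after 30 min at room temperature, following the beta-lactamase read.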

Assay [12] can be described thus: qHTS assay to identify small molecule agonists of the TGF-beta/Smad signaling pathway (AID 1346859; active = well fitted activation curve with a large enough effect in the signal ratio in the repeat runs, not every such curve was filed as active; the % refers to the signal ratio; note: series mostly up to about 77 µM). An outline of the steps: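 Fluorescence (ex 405 nm; em 460 and 530 nm) was read 2 h after LiveBLAzer FRET substrate at RT. The preceding compound treatment of overnight-plated SBE-bla HEK293T cells lasted 5 h at 37 C.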
Assay [13] addresses Thyrotropin-releasing hormone receptor (Homo sapiens) (UniProt P34981). Put plainly: qHTS assay to identify small molecule antagonists of the thyrotropin-releasing hormone receptor (TRHR) signaling pathway (AID 1346877; active = well fitted inhibition curve with a large enough effect in the repeat runs, not every such curve was filed as active; note: series mostly up to about 51 µM). The procedure, abridged:
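Following an 18 h incubation at 37 °C and a 2 h calcium dye load, TRHR-HEK293 cells were exposed to compound (5 min, room temperature) and challenged with TRH, 1 nM final.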

The target is the same in assay [14]. In words: qHTS assay to identify small molecule agonists of the thyrotropin-releasing hormone receptor (TRHR) signaling pathway (AID 1346891; calls by dose curve; note: series mostly up to about 58 µM). The procedure, abridged: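 Agonist-mode intracellular calcium readout: kinetic fluorescence over 3 min at 1 s intervals after compound addition to TRHR-HEK293 cells (18 h seeded, 2 h dye-loaded at 37 C). Fifteen concentrations, triplicates.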

The target in assay [15] is Androgen receptor (Homo sapiens) (UniProt P10275). In words: qHTS assay to identify small molecule agonists of the androgen receptor (AR) signaling pathway in the presence of an antagonist (AID 1259381; calls by dose curve; note: nearly all actives have a fitted effect of over 15% in size). An outline of the steps:
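Test compounds at 15 concentrations were incubated for 16hr with MDA-kb2 reporter cells in presence of 3.0uM nilutamide (final). Signal: ONE-Glo luciferase luminescence.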

Assay [16] has as its target Estrogen receptor (Homo sapiens) (UniProt P03372). Put plainly: qHTS assay to identify small molecule agonists of the estrogen receptor alpha (ER-alpha) signaling pathway in the presence of an antagonist (AID 1259383; calls by dose curve; note: top concentration of the series differs between compounds; nearly all actives have a fitted effect of over 15% in size). The procedure, abridged:
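Stably transfected VM7Luc4E2 reporter cells, kept 5 days in charcoal-stripped serum, received ICI-182,780 at 10.0nM final before compound addition. Following 22hr incubation at 37C and 5% CO2, luciferase signal was read by luminescence.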

Assay [17] in a line: qHTS assay to identify small molecule antagonists of the sonic hedgehog signaling (Shh) pathway (AID 1259369; calls by dose curve; note: nearly all actives have a fitted effect of over 45% in size; note: potency is the fitted concentration of half-maximal effect). The procedure, abridged:
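For antagonist detection, the reporter line received test compounds together with conditioned medium, incubated 24hr at 37 C, 5% CO2, then luminescence was recorded following 30min room-temperature luciferase reagent incubation.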

Assay [18] in a line: qHTS assay to identify small molecule agonists of the progesterone receptor (PR) signaling pathway - cell viability counter screen (AID 1346799; calls by dose curve; note: nearly all actives have a fitted effect of over 45% in size; note: potency is the fitted concentration of half-maximal effect). The procedure, abridged: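 Cytotoxicity measured by CellTiter-Glo luminescence (30 min, RT) in the same wells as the PR beta-lactamase agonist read. Those HEK293T cells had 16 h compound treatment at 37 C in 2% charcoal-stripped FBS medium.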

Several values for one entry are separate records, joined by “and”; a condition that tells them apart may be missing. Equal entries are not always repeated. Results filed as inconclusive are left out. Some structures have more than one record in an assay (separate samples or runs), and their calls can disagree. Activity calls are given as the source filed them. Unless noted, calls come from the whole dose curve; as a rule, active = well fitted curve in the direction sought with a large enough effect in the repeat runs; inconclusive = weak or mixed curves; inactive = no such curve, though single readings can be large; an effect the other way counts as inactive or inconclusive.

Sequence of Estrogen receptor (Homo sapiens) (P03372 whole entry, looked up): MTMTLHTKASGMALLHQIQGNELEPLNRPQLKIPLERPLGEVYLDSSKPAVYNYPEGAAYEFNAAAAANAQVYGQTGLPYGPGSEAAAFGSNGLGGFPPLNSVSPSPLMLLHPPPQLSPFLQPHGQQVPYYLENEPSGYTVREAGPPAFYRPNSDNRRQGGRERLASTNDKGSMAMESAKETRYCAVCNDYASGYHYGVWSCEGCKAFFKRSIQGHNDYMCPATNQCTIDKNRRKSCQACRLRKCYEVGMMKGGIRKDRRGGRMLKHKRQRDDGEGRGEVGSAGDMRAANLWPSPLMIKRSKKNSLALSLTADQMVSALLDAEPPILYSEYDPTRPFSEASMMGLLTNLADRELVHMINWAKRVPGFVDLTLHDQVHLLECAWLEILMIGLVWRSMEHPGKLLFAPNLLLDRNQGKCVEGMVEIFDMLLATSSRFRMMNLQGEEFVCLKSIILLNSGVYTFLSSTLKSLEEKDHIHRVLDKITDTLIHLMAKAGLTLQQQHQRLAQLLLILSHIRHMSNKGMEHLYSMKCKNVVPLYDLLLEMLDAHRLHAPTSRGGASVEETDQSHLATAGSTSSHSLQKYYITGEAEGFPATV
Sequence of Progesterone receptor (Homo sapiens) (P06401 whole entry, looked up): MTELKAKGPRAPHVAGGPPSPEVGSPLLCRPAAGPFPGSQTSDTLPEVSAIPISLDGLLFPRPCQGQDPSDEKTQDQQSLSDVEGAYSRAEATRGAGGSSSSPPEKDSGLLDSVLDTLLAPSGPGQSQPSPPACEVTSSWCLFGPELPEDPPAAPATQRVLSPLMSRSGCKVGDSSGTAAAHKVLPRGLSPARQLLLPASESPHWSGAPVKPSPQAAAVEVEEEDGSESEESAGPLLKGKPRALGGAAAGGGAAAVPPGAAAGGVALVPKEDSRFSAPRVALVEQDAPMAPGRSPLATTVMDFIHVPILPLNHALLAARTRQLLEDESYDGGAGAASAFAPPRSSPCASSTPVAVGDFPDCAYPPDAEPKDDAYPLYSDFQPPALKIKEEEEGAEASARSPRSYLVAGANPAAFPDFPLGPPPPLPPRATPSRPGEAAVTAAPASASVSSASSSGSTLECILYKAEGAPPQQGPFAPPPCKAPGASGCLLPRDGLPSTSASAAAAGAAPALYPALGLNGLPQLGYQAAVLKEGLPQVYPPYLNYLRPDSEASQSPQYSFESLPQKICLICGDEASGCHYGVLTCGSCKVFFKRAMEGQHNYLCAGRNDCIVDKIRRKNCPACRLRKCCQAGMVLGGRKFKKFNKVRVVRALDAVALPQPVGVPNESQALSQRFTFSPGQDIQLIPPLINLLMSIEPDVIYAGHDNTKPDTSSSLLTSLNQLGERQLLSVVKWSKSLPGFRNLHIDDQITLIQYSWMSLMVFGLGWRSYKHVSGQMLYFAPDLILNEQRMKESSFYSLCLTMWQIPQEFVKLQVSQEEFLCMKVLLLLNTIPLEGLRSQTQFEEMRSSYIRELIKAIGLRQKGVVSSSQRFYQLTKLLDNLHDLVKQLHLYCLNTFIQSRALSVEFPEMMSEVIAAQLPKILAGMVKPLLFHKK
Sequence of Thyrotropin-releasing hormone receptor (Homo sapiens) (P34981 whole entry, looked up): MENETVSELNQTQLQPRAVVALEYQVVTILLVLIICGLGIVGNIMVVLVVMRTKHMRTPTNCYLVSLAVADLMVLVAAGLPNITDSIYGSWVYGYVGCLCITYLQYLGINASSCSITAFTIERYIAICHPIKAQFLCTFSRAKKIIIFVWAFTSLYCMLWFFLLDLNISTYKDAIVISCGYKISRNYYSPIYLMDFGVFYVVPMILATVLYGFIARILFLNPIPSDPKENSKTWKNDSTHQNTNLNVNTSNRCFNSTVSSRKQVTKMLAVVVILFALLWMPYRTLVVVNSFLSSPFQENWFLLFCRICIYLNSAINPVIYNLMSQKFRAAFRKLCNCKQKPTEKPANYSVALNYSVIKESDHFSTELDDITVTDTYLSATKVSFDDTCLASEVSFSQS
Sequence of Androgen receptor (Homo sapiens) (P10275 whole entry, looked up): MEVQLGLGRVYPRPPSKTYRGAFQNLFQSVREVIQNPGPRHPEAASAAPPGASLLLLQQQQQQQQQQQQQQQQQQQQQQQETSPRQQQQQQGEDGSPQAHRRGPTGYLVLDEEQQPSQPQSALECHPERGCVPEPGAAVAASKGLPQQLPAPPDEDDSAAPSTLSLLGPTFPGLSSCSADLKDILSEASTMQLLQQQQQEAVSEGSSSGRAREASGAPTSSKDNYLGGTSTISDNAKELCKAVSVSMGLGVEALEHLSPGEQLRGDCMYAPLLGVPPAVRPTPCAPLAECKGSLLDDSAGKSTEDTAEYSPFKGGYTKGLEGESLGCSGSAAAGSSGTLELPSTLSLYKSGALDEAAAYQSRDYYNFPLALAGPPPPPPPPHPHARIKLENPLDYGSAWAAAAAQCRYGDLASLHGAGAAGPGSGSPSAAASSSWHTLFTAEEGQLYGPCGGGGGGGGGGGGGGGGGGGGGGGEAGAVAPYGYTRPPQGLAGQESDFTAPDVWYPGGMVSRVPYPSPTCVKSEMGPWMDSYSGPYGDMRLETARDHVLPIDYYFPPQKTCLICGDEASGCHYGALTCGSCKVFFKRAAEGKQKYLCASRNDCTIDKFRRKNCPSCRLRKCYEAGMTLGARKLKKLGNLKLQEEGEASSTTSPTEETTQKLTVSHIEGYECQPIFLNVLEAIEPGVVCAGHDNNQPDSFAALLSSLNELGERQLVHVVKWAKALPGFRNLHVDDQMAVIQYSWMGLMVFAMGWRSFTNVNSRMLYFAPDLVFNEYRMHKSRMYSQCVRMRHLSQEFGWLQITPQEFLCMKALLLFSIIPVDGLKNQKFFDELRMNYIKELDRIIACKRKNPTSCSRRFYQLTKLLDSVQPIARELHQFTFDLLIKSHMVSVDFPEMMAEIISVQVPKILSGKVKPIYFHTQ

`O=CCc1ccccc1`: the Potency result in assay [1], in assay [2], in assay [3], in assay [5], in assay [6] and in assay [7] was “inactive” in each case. Besides, the Potency entry in assay [8], in assay [9], in assay [10], in assay [11], in assay [13] and in assay [14] was “inactive” each time. Also, the result in [4] and in [12] was inactive.
Take `CC1=CCC(C(C)(C)O)CC1` (stereo unspecified): the Potency entry in assay [1], in assay [2], in assay [3], in assay [16], in assay [5] and in [6] was “inactive” in each case. Further, the Potency result in assay [7], in [8], in assay [9], in assay [10], in assay [11] and in [13] was “inactive” in each case. Also, the Potency result in assay [14] is “inactive”. In addition, the outcome in [15], in assay [4] and in [12] was inactive.
On to `O=CCCCC=O`, for which the Potency result in [17], in assay [1], in assay [2], in assay [3], in assay [16] and in assay [6] was “inactive” each time. Besides, the Potency entry in [7], in assay [8], in [9], in assay [10], in assay [11] and in [13] was “inactive” each time. In assay [14], the Potency result is “inactive”. Besides, the outcome in assay [12] was inactive.
For `OC[C@H]1O[C@@H]2O[C@H]3[C@H](O)[C@@H](O)[C@@H](O[C@H]4[C@H](O)[C@@H](O)[C@@H](O[C@H]5[C@H](O)[C@@H](O)[C@@H](O[C@H]6[C@H](O)[C@@H](O)[C@@H](O[C@H]7[C@H](O)[C@@H](O)[C@@H](O[C@H]8[C@H](O)[C@@H](O)[C@@H](O[C@H]1[C@H](O)[C@H]2O)O[C@@H]8CO)O[C@@H]7CO)O[C@@H]6CO)O[C@@H]5CO)O[C@@H]4CO)O[C@@H]3CO`, the Potency entry in assay [17], in [1], in assay [3], in [5], in assay [6] and in [7] was “inactive” throughout. For the same molecule, the Potency result in assay [8], in assay [9], in [10], in assay [11], in assay [13] and in assay [14] was “inactive” in each case. For the same molecule, the outcome in [4] and in [12] was inactive. The Potency in assay [18] is 24.4 µM (active) and inactive.
Regarding `CN(C)CCN(Cc1cccs1)c1ccccn1`, the Potency entry in assay [17], in [1], in assay [3], in assay [16], in assay [5] and in assay [6] was “inactive” throughout. The Potency entry in assay [7], in [8], in assay [9], in [10] and in [11] was “inactive” throughout. For the same molecule, the call in [4] and in assay [12] was inactive.
Turning to `CCCC(=O)O`, the Potency entry in [17], in assay [1], in assay [3], in assay [5], in assay [6] and in assay [7] was “inactive” throughout. For the same molecule, the Potency result in assay [8], in assay [9], in assay [10], in [11], in assay [13] and in [14] was “inactive” each time. Besides, the outcome in [4] and in assay [12] was inactive.
As for `O=C(COc1ccc(Cl)cc1)N1CCN(Cc2ccc3c(c2)OCO3)CC1`, the Potency in assay [17] is 17.2 µM (active) and 18.8 µM (active); in assay [1], 68.6 µM (active) and inactive; in [8], 54.5 µM (active). The Potency result in assay [3], in assay [16], in assay [5], in [6], in assay [7] and in assay [9] was “inactive” each time. Besides, the Potency entry in assay [10], in assay [11], in assay [13] and in [14] was “inactive” each time. For the same molecule, the call in assay [4] and in assay [12] was inactive.
For the molecule `OC1CCCCCCCCCCC1`, the Potency result in assay [17], in assay [1], in assay [3], in assay [16], in [5] and in assay [6] was “inactive” throughout. For the same molecule, the Potency result in assay [7], in assay [8], in assay [9], in assay [10], in assay [11] and in assay [13] was “inactive” in each case. The Potency result in assay [14] was “inactive”. Further, the outcome in assay [4] and in [12] was inactive.

(Values after PubChem BioAssay (Tox21).)
